# Tests used:
# Experiment in all cases: DAPPL (digital affinity profiling via proximity ligation, sequencing); 10 mM Tris-HCl pH 7.5, 50 mM NaCl, 1 mM DTT, 4% glycerol, room temperature, 30 min; GST-TFs on glutathione beads, 16-mer random dsDNA library, 0.1% formaldehyde crosslink after washing; high values mean tight binding
# FLI1 = molecular target: T1, FLI1 (Homo sapiens, UniProt Q01543 1-452); details: protein: recombinant; tags: N-terminal GST; dsDNA, one strand shown
# T1 sequence: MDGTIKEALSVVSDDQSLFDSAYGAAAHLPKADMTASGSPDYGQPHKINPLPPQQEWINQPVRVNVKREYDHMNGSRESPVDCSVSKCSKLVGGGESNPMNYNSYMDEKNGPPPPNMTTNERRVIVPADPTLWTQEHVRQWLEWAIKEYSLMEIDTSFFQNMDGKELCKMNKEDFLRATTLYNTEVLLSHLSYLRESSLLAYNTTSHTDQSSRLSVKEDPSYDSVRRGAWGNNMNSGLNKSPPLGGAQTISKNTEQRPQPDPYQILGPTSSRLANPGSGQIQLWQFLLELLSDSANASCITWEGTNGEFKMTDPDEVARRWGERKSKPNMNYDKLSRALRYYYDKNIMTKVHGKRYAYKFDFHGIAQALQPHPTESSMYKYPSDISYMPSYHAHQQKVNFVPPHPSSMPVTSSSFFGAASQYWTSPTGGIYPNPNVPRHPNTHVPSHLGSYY
# How it was run: (§1)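 In yeast, human transcription factors were expressed with a GST fusion, then pulled down on glutathione beads and given DNA barcodes. Pooled with a tag-only sample, they were exposed to 200 nmole of a 16-mer random double-stranded DNA library (Tris/NaCl/DTT/glycerol buffer, room temperature, 30 min), washed, crosslinked with 0.1% formaldehyde, proximity-ligated using BsaI/T4 ligase for 1 h at 37 °C, PCR-amplified and read on an Illumina NextSeq500. Each hexamer's frequency of reads for a factor, divided by the matching frequency for the tag-only sample, gives the binding signal.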
# ELK1 = molecular target: T2, ELK1 (Homo sapiens, UniProt P19419 1-428); details: protein: recombinant; tags: N-terminal GST; dsDNA, one strand shown
# T2 sequence: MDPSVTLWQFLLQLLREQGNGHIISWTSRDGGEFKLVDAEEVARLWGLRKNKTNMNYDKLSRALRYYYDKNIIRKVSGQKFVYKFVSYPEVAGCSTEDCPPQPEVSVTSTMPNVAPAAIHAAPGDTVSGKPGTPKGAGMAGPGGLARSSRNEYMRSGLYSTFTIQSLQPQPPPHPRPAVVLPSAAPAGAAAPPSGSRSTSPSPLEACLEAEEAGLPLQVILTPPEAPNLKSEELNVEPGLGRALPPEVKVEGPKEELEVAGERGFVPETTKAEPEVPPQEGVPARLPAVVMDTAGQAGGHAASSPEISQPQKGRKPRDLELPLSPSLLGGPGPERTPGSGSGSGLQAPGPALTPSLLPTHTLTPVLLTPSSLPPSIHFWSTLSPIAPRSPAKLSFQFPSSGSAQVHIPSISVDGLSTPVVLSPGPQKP
# How it was run: as §1
# GABPA = molecular target: T3, GABPA (Homo sapiens, UniProt Q06546 1-454); details: protein: recombinant; tags: N-terminal GST; dsDNA, one strand shown
# T3 sequence: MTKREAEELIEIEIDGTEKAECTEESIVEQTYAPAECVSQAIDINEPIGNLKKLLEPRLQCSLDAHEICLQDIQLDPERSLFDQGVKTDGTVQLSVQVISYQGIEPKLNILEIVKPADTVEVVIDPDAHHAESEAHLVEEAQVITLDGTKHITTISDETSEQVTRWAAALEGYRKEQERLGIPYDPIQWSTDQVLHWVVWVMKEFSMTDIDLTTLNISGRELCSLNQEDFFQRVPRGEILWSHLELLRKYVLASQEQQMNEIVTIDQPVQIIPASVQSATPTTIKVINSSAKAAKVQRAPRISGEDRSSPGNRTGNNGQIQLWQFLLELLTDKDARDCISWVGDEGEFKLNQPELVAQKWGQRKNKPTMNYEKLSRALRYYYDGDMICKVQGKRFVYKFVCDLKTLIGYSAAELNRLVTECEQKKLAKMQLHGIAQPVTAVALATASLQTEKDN
# How it was run: as §1
# ERG = molecular target: T4, ERG (Homo sapiens, UniProt P11308 1-479); details: protein: recombinant; tags: N-terminal GST; dsDNA, one strand shown
# T4 sequence: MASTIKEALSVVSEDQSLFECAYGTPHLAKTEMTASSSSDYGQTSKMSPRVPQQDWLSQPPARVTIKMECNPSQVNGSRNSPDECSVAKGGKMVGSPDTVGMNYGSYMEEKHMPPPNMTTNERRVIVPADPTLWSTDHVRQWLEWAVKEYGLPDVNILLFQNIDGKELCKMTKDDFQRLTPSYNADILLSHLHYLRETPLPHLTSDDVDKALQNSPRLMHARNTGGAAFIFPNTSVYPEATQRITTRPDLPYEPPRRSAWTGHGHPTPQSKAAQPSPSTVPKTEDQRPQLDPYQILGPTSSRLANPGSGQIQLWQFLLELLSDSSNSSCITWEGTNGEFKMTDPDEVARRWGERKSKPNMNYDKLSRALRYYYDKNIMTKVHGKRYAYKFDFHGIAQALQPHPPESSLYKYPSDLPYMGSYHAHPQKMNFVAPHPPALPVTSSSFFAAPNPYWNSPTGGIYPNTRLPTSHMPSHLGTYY
# How it was run: as §1
# ELF1 = ELF1 (Homo sapiens, UniProt P32519 1-619); details: protein: recombinant; tags: N-terminal GST; dsDNA, one strand shown
# How it was run: as §1
# EHF = molecular target: T5, EHF (Homo sapiens, UniProt Q9NZC4 1-300); details: protein: recombinant; tags: N-terminal GST; dsDNA, one strand shown
# T5 sequence: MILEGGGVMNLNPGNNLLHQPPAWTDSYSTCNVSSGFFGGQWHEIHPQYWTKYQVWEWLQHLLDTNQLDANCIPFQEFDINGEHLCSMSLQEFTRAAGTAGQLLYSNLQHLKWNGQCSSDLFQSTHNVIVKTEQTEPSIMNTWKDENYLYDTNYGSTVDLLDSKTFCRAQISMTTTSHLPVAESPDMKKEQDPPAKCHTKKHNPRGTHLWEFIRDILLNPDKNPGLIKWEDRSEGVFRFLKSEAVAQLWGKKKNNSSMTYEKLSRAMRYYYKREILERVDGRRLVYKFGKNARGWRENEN
# How it was run: as §1
# SPI1 = SPI1 (Homo sapiens, UniProt P17947 1-270); details: protein: recombinant; tags: N-terminal GST; dsDNA, one strand shown
# How it was run: as §1
# SPIB = SPIB (Homo sapiens, UniProt Q01892 1-262); details: protein: recombinant; tags: N-terminal GST; dsDNA, one strand shown
# How it was run: as §1
# ELK3 = molecular target: T6, ELK3 (Homo sapiens, UniProt P41970 1-407); details: protein: recombinant; tags: N-terminal GST; dsDNA, one strand shown
# T6 sequence: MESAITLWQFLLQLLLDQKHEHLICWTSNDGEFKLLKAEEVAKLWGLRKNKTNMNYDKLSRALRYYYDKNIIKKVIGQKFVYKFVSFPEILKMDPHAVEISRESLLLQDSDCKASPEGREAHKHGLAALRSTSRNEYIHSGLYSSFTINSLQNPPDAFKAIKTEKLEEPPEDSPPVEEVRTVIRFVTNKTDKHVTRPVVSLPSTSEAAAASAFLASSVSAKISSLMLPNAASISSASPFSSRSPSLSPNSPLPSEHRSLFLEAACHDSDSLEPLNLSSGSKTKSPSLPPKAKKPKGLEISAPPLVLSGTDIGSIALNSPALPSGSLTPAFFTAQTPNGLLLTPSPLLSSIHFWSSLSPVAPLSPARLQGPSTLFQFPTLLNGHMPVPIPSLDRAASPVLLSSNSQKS
# How it was run: as §1
# FEV = molecular target: T7, FEV (Homo sapiens, UniProt Q99581 1-238); details: protein: recombinant; tags: N-terminal GST; dsDNA, one strand shown
# T7 sequence: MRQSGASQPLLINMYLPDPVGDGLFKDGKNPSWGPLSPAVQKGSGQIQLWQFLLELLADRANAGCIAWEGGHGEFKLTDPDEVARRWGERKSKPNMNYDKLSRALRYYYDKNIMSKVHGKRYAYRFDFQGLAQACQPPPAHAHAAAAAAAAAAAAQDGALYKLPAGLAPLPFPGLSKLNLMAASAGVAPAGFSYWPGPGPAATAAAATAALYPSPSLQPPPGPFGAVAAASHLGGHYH
# How it was run: as §1
# ETV5 = ETV5 (Homo sapiens, UniProt P41161 1-510); details: protein: recombinant; tags: N-terminal GST; dsDNA, one strand shown
# How it was run: as §1
# HSF1 = HSF1 (Homo sapiens, UniProt Q00613 1-529); details: protein: recombinant; tags: N-terminal GST; chain copies: 3; dsDNA, one strand shown
# How it was run: as §1
# SPIC = molecular target: T8, SPIC (Homo sapiens, UniProt Q8N5J4 1-248); details: protein: recombinant; tags: N-terminal GST; dsDNA, one strand shown
# T8 sequence: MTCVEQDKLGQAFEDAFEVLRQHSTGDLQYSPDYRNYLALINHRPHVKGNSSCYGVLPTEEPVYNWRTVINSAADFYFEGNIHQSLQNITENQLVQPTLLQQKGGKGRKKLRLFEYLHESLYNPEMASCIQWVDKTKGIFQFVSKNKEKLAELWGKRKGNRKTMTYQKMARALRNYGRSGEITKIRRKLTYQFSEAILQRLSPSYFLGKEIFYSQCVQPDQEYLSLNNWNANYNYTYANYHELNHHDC
# How it was run: as §1
# ELF4 = ELF4 (Homo sapiens, UniProt Q99607 1-663); details: protein: recombinant; tags: N-terminal GST; dsDNA, one strand shown
# How it was run: as §1
# ELK4 = molecular target: T9, ELK4 (Homo sapiens, UniProt P28324-2 1-405); details: protein: recombinant; tags: N-terminal GST; dsDNA, one strand shown
# T9 sequence: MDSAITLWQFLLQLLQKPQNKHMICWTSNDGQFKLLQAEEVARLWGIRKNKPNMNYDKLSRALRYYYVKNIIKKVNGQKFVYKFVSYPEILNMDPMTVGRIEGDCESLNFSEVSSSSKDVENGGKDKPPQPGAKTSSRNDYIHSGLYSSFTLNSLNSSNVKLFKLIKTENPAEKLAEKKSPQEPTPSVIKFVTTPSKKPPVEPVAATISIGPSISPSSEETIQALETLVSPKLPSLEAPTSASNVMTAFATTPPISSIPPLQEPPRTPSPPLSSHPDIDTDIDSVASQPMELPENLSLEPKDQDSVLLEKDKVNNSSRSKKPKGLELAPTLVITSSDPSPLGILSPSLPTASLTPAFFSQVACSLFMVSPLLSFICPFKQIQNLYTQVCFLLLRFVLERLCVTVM
# How it was run: as §1
# ETV2 = molecular target: T10, ETV2 (Homo sapiens, UniProt O00321 1-342); details: protein: recombinant; tags: N-terminal GST; dsDNA, one strand shown
# T10 sequence: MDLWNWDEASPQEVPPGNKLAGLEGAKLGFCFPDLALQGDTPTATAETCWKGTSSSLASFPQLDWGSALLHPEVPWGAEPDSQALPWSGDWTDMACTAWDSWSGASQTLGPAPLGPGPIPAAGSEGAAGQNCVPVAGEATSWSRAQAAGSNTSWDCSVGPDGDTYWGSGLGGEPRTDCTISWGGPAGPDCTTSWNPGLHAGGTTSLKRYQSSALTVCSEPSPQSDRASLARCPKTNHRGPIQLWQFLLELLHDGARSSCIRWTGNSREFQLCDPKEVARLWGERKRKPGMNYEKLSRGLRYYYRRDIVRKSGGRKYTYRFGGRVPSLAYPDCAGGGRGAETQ
# How it was run: as §1
# ELF3 = molecular target: T11, ELF3 (Homo sapiens, UniProt P78545 1-371); details: protein: recombinant; tags: N-terminal GST; dsDNA, one strand shown
# T11 sequence: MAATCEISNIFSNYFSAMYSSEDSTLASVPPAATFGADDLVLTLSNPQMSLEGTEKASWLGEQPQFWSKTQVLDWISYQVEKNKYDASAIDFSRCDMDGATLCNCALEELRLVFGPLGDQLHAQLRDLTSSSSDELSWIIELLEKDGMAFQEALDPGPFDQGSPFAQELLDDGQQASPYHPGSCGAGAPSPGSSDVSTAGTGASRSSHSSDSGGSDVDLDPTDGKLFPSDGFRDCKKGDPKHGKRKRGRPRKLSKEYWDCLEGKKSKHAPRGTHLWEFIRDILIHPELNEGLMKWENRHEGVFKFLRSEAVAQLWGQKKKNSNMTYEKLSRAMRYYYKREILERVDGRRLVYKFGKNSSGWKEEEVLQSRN
# How it was run: as §1
# CRX = CRX (Homo sapiens, UniProt O43186 1-299); details: protein: recombinant; tags: N-terminal GST; dsDNA, one strand shown
# How it was run: as §1
# ETV1 = ETV1 (Homo sapiens, UniProt P50549 1-477); details: protein: recombinant; tags: N-terminal GST; dsDNA, one strand shown
# How it was run: as §1
# Sequence of CRX (O43186 whole entry): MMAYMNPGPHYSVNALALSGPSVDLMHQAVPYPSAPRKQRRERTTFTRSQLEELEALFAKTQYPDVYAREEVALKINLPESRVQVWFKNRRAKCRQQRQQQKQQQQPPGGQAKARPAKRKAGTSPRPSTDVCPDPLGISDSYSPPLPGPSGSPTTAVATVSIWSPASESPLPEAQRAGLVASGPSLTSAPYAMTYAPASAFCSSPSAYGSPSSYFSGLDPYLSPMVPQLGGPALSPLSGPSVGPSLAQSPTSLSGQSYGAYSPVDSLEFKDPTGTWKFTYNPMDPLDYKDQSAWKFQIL
# Sequence of ELF1 (P32519 whole entry): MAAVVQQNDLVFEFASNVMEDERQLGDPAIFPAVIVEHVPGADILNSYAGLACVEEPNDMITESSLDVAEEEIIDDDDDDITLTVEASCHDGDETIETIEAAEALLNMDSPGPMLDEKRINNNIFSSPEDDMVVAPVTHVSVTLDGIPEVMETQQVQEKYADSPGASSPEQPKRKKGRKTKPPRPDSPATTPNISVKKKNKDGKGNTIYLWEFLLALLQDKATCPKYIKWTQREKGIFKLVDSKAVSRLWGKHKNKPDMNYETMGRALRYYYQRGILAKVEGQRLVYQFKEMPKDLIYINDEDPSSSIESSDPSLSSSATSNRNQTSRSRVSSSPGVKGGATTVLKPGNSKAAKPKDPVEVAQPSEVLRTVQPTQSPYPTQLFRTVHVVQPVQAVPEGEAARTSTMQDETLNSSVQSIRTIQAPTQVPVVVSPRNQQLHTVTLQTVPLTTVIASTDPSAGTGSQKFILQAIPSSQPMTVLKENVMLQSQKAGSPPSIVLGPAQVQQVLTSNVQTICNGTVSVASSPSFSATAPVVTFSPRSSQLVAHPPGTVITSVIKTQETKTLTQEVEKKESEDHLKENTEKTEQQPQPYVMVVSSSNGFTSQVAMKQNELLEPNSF
# Sequence of ETV1 (P50549 whole entry): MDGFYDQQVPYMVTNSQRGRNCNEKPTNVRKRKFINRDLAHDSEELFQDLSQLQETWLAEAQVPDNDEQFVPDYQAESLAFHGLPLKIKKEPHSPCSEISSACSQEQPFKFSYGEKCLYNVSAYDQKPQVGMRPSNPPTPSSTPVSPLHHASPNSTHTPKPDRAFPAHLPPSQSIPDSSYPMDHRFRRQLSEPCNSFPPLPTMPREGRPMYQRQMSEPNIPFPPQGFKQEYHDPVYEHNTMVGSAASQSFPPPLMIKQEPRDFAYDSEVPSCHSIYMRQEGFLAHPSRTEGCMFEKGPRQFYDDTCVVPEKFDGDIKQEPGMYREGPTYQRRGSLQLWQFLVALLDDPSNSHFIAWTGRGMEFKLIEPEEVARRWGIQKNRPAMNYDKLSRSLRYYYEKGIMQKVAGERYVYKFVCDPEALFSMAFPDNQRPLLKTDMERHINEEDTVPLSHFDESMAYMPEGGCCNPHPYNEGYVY
# Sequence of ELF4 (Q99607 whole entry): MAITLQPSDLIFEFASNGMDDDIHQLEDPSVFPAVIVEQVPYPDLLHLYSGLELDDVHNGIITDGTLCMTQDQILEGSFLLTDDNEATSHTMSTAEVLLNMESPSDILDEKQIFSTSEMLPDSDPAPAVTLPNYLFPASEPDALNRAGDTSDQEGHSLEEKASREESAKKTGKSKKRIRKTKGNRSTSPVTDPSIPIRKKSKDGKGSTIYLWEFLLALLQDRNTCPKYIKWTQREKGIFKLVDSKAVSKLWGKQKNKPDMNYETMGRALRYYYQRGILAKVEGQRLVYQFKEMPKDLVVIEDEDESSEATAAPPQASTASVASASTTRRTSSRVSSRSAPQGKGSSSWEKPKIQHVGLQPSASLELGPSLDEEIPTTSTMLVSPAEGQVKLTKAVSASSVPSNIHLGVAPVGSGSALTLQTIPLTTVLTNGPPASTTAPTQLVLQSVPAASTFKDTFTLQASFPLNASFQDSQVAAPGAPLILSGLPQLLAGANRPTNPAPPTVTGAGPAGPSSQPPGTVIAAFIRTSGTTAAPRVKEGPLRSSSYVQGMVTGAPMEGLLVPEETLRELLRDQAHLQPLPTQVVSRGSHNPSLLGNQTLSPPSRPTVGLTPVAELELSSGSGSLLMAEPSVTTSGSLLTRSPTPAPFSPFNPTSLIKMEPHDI
# Sequence of HSF1 (Q00613 whole entry): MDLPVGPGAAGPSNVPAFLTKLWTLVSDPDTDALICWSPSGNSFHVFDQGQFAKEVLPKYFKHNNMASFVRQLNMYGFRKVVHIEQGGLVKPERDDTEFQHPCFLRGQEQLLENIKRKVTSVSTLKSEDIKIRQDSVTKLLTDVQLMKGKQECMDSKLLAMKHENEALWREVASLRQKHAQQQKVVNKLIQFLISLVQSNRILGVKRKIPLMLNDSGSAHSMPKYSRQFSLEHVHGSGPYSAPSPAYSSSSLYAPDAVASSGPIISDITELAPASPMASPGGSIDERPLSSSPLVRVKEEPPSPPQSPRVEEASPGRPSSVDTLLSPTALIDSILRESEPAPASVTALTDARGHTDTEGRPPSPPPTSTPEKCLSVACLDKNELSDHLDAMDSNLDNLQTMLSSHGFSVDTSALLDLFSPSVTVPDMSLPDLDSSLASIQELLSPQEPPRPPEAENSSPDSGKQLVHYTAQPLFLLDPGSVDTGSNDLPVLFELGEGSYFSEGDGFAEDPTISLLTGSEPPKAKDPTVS
# Sequence of SPIB (Q01892 whole entry): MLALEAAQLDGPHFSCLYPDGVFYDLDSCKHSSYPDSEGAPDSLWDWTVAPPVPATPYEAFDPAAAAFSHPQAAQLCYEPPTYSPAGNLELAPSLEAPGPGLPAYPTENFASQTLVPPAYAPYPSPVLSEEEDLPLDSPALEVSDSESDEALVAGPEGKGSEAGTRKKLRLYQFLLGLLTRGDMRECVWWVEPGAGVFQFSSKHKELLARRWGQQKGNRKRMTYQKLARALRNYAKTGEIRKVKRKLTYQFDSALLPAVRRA
# Sequence of ETV5 (P41161 whole entry): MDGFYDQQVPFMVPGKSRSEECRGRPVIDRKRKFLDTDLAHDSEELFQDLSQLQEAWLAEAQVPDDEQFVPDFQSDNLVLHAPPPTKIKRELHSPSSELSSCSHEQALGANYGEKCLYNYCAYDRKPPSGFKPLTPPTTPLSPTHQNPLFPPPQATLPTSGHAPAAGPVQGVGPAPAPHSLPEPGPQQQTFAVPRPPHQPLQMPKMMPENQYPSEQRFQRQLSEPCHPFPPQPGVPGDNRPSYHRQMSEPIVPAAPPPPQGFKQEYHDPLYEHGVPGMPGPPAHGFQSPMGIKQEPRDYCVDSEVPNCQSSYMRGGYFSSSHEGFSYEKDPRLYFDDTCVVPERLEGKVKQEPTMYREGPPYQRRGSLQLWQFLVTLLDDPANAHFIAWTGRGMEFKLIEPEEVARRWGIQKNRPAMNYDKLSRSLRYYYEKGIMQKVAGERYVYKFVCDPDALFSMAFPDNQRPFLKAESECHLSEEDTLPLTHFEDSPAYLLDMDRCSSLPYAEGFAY
sequence,measurement,setting,value
TCTTGC,binding signal,FLI1,"1.29 fold enrichment (6-mer frequency, TF over GST control)"
same,binding signal,ELK1,"1.33 fold enrichment (6-mer frequency, TF over GST control)"
same,binding signal,GABPA,"1.28 fold enrichment (6-mer frequency, TF over GST control)"
same,binding signal,ERG,"1.24 fold enrichment (6-mer frequency, TF over GST control)"
same,binding signal,ELF1,"1.41 fold enrichment (6-mer frequency, TF over GST control)"
same,binding signal,EHF,"1.31 fold enrichment (6-mer frequency, TF over GST control)"
same,binding signal,SPI1,"1.28 fold enrichment (6-mer frequency, TF over GST control)"
same,binding signal,SPIB,"1.33 fold enrichment (6-mer frequency, TF over GST control)"
same,binding signal,ELK3,"1.55 fold enrichment (6-mer frequency, TF over GST control)"
same,binding signal,FEV,"1.24 fold enrichment (6-mer frequency, TF over GST control)"
same,binding signal,ETV5,"1.39 fold enrichment (6-mer frequency, TF over GST control)"
same,binding signal,HSF1,"1.2 fold enrichment (6-mer frequency, TF over GST control)"
same,binding signal,SPIC,"1.36 fold enrichment (6-mer frequency, TF over GST control)"
same,binding signal,ELF4,"1.32 fold enrichment (6-mer frequency, TF over GST control)"
same,binding signal,ELK4,"1.3 fold enrichment (6-mer frequency, TF over GST control)"
same,binding signal,ETV2,"1.36 fold enrichment (6-mer frequency, TF over GST control)"
same,binding signal,ELF3,"1.4 fold enrichment (6-mer frequency, TF over GST control)"
same,binding signal,CRX,"1.21 fold enrichment (6-mer frequency, TF over GST control)"
same,binding signal,ETV1,"1.4 fold enrichment (6-mer frequency, TF over GST control)"

# — article PMC7862700, “An all-to-all approach to the identification of sequence-specific readers for epigenetic DNA modifications on cytosine”
